Experimental findings from PubChem BioAssay are described below.

Usually inhibition stands for the drop in the measured response relative to a control, in per cent.

The nature of assay [1]: antimalarial activity against Dd2 strain (AID 2302;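 active = growth inhibition above 50% at the single 2 µM test dose, taken to imply half-maximal potency below 2 µM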;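 also: 0% = DMSO untreated growth and 100% = chloroquine plus artemisinin killed control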). Conditions: P. falciparum Dd2 in RBCs, LDH growth readout, 72 h; at 2 µM; stronger effect = higher value.
Assay [2] can be described thus: HepG2 cytotoxicity, primary screen, cytotoxicity control for P. falciparum antimalarial project, cell-based, ATP luminescence (AID 2303;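 active = inhibition above 50%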;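 also: 0% = DMSO wells and 100% = digitonin-killed cells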). Conditions: HepG2 viability, 24-48 h, at 10 µM, stronger effect = higher value.
Assay [3] concerns the target L-lactate dehydrogenase (Plasmodium falciparum (isolate CDC / Honduras)) (UniProt Q27743). In words: PfLDH activity inhibition – cell lysate, 3D7 strain, counter-screen for P. falciparum growth inhibition project (AID 2304).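 Also: 0% = vehicle and 100% = reference inhibitor.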 To be noted: P. falciparum 3D7 crude extract, LDH APAD/NBT absorbance; at 2 µM; stronger effect = higher value. (A counterscreen serves to expose hits that act by an unwanted route or on another target.)

The nature of assay [4]: inhibition of 3D7 malaria parasite growth – strain 3D7 (AID 2306).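 Also: 0% = DMSO wells and 100% = chloroquine plus artemisinin control wells.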 To be noted: P. falciparum 3D7 erythrocytic growth, LDH absorbance, 72 h; at 2 µM; stronger effect = higher value.
The target in assay [5] is Calcium-dependent protein kinase 1 (Plasmodium falciparum (isolate 3D7)) (UniProt P62344). In words: PfCDPK1 kinase inhibitors, biochemical, TCAMS library (AID 1159585; cut-off not given, nearly all actives have IC50 up to about 0.98 µM;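 also: inhibitors leave more ATP so luminescence rises with inhibition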). To be noted: recombinant PfCDPK1, Kinase-Glo ATP depletion luminescence. On the technique in general: Kinase-Glo measures the ATP left after a reaction by luminescence.
Sequence of Calcium-dependent protein kinase 1 (Plasmodium falciparum (isolate 3D7)) (P62344 whole entry, looked up): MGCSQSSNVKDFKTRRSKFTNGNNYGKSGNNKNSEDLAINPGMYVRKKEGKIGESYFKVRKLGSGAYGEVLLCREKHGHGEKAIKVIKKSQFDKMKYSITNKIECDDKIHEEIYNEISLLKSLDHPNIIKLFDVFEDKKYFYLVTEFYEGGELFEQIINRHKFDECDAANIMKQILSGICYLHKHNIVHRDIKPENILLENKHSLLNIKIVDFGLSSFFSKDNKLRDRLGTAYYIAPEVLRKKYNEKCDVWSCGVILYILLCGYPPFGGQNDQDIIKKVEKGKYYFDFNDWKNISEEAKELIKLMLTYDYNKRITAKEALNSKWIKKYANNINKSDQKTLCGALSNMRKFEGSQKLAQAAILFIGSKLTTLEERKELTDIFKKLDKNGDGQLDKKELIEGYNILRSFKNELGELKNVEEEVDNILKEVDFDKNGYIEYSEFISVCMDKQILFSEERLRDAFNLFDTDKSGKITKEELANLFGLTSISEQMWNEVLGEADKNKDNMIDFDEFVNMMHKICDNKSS
Assay [6] addresses Plasmodium falciparum protein kinase 6 (PK6, PF3D7_1337100) (UniProt Q8IDW1). Nature of the assay: PfPK6 kinase inhibitors, biochemical, TCAMS library (AID 1159586). To be noted: recombinant PfPK6, Kinase-Glo ATP depletion luminescence.
For assay [7], the target named is Protein kinase 7 (PK7), Plasmodium falciparum 3D7 (PF3D7_0213400) (UniProt Q7YTF7). In words: inhibition of Plasmodium PK7 catalytic activity – biochemical, TCAMS antimalarial set, Kinase-Glo luminescence (AID 1159587). Conditions: recombinant PfPK7, Kinase-Glo ATP depletion luminescence.
Sequence of Protein kinase 7 (PK7), Plasmodium falciparum 3D7 (PF3D7_0213400) (Q7YTF7 1-343): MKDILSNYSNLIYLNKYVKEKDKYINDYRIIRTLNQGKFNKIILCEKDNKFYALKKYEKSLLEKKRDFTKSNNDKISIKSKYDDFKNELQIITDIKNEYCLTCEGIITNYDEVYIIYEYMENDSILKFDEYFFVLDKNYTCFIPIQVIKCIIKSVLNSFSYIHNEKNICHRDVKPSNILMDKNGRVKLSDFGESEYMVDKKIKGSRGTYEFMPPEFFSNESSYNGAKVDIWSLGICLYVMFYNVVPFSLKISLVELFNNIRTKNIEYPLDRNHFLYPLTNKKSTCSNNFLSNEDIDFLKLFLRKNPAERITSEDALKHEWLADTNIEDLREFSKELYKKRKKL
The target in assay [8] is Calcium-dependent protein kinase 4 (Plasmodium falciparum (isolate 3D7)) (UniProt Q8IBS5). In words: PfCDPK4 kinase inhibitors, biochemical, TCAMS library (AID 1159588; cut-off not given, nearly all actives have IC50 up to about 0.91 µM). Conditions: recombinant PfCDPK4, Kinase-Glo ATP depletion luminescence.
Sequence of Calcium-dependent protein kinase 4 (Plasmodium falciparum (isolate 3D7)) (Q8IBS5 whole entry, looked up): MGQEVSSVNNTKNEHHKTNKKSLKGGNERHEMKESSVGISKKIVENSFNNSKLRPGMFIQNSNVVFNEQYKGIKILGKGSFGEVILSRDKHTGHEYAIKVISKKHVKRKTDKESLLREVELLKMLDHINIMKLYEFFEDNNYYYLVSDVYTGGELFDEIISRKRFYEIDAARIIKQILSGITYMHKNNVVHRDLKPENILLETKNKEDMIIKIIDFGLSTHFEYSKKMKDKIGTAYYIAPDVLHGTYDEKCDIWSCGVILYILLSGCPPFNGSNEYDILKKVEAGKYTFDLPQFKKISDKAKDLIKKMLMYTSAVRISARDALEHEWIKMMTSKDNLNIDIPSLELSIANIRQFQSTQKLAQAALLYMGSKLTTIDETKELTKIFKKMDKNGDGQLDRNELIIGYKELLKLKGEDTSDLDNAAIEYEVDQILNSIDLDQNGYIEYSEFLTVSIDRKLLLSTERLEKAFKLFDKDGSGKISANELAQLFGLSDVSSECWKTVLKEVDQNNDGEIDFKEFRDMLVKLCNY

A number with no mark means an inactive call. For some of these results: Potency and affinity values are given separately. Active and inactive are the calls of the source. Unless noted, no rule for the calls is given here.

Sequence of Plasmodium falciparum protein kinase 6 (PK6, PF3D7_1337100) (Q8IDW1 1-305): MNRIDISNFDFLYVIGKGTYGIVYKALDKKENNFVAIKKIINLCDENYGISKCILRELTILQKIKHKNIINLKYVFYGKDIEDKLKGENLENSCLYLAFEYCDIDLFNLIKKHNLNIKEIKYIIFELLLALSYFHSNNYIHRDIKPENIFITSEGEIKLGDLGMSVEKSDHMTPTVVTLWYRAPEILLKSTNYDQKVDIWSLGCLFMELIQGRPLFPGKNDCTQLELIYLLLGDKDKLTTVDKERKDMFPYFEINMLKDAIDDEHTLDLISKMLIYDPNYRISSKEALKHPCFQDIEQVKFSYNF
Sequence of L-lactate dehydrogenase (Plasmodium falciparum (isolate CDC / Honduras)) (Q27743 whole entry, looked up): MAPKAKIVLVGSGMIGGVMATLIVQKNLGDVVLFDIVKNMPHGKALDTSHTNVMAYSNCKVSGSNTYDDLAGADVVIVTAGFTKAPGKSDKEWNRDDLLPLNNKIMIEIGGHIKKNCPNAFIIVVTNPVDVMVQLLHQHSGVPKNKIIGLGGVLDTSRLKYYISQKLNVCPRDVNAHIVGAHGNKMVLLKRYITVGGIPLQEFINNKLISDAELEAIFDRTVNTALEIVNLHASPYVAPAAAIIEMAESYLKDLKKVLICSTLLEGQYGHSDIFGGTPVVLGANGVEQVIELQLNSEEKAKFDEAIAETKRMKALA

Regarding `CN(C)c1ccc(C=C2SC(=O)NC2=Nc2ccccc2)cc1`, the growth inhibition in assay [1] was 96% (active); in assay [4], 97% (active). Moreover, the inhibition in assay [2] is 42%; in assay [3] it was 6%. Moreover, the outcome in assay [5], in assay [6], in assay [7] and in assay [8] was inactive.
`C[C@H](Cc1ccc(OCCNC[C@H](O)c2cccc(Cl)c2)cc1)NC[C@H](O)c1ccc(Cl)c(Cl)c1`: the values for the growth inhibition in assay [1] and in assay [4] were 64% (active) and 83% (active), respectively. Further, the values for the inhibition in assay [2] and in assay [3] were 69% (active) and 4%, respectively. Moreover, the result in assay [5], in assay [6], in assay [7] and in assay [8] was inactive.
Regarding `CCOc1ccc(Br)cc1/C=C/C(=O)Nc1ccc2c(c1)CCCN(C)C2`, the growth inhibition is 17% in assay [1] and 90% (active) in assay [4]. The inhibition was 40% in assay [2] and -1% in assay [3]. The result in assay [5], in assay [6], in assay [7] and in assay [8] was inactive.
For `CC(C)(C)c1ccc(CN(C[C@@H](O)CNS(=O)(=O)c2cc(Cl)cc(Cl)c2)C(C)(C)C)cc1`, the figures for the growth inhibition in assay [1] and in assay [4] were 94% (active) and 98% (active), respectively. Also, the figures for the inhibition in assay [2] and in assay [3] were 74% (active) and -8%, respectively. The outcome in assay [5], in assay [6], in assay [7] and in assay [8] was inactive.
With `Cc1cc(N[C@@H](CC(C)C)C(=O)NC2CCCC2)nc(NCCc2ccc(F)cc2)n1`, the growth inhibition was 47% in assay [1] and 100% (active) in assay [4]. The inhibition is 15% in assay [2] and -2% in assay [3]. Also, the outcome in assay [5], in assay [6], in assay [7] and in assay [8] was inactive.
Take `COc1ccc(C2CC(c3ccccc3O)=NN2C(=O)c2ccco2)cc1OC` (stereo not given): the results for the growth inhibition in assay [1] and in assay [4] were 68% (active) and 96% (active), respectively. Besides, the inhibition in assay [2] was 11%; in assay [3], 1%. The outcome in assay [5], in assay [6], in assay [7] and in assay [8] was inactive.
`O=C(Nc1ccc(Cl)c(C(F)(F)F)c1)Nc1ccc(Cl)c(C(F)(F)F)c1`: the growth inhibition was 96% (active) in assay [1] and 94% (active) in assay [4]. The inhibition in assay [2] was 1%; in assay [3], 6%. The outcome in assay [5], in assay [6], in assay [7] and in assay [8] was inactive.
Take `COc1ccc(N(c2nc(-c3cc(Cl)ccc3Cl)cs2)C2CCNC2)cc1` (stereo not given): the growth inhibition in assay [1] is 9%; in assay [4], 95% (active). For the same molecule, the inhibition is 21% in assay [2] and 3% in assay [3]. Further, the outcome in assay [5], in assay [6], in assay [7] and in assay [8] was inactive.
`CN(CCCN)CCCNc1ccnc2cc(Cl)ccc12`: the growth inhibition in assay [1] was -2%; in assay [4], 101% (active). Moreover, the inhibition in assay [2] was 1%; in assay [3], -10%. Besides, the result in assay [5], in assay [6], in assay [7] and in assay [8] was inactive.
Consider `C[C@@H]1CN(c2ccc3occ(C(=O)Nc4ccc(-c5ccncc5)c(Cl)c4)c3c2)C[C@H](C)N1C`, for which the growth inhibition in assay [1] was 96% (active); in assay [4] it was 100% (active). Moreover, the inhibition is 14% in assay [2] and -4% in assay [3]. For the same molecule, the result in assay [5], in assay [6], in assay [7] and in assay [8] was inactive.
On to `O=C(Nc1cc(Cl)cc(Cl)c1)N[C@H]1CCN(CCCCCNC(=O)[C@@H]2C[C@H]2c2ccc(Cl)c(Cl)c2)C1`, for which the growth inhibition in assay [1] is -3%; in assay [4], 99% (active). For the same molecule, the inhibition in assay [2] was 49%; in assay [3], 3%. Also, the outcome in assay [5], in assay [6], in assay [7] and in assay [8] was inactive.
Regarding `COc1ccc2nccc([C@@H](O)CN3CCC(NC(=O)/C=C/c4cccc(-c5ccccc5)c4)CC3)c2c1`, the growth inhibition in assay [1] was 83% (active); in assay [4], 98% (active). The inhibition is 12% in assay [2] and -5% in assay [3]. The result in assay [5], in assay [6], in assay [7] and in assay [8] was inactive.
Regarding `Cc1cc(NN=CC=Cc2ccccc2)c2ccccc2n1`, the growth inhibition in assay [1] was 69% (active); in assay [4], 101% (active). The inhibition is 19% in assay [2] and 1% in assay [3]. Further, the outcome in assay [5], in assay [6], in assay [7] and in assay [8] was inactive.
For `COc1ccc(C(=O)N[C@@H](CC(C)C)C(=O)NC2CC[C@@H](C)N(C(=O)Nc3ccc(Cl)cc3)CC2=O)cc1OCCN1CCOCC1` (stereo not given in full), the values for the growth inhibition in assay [1] and in assay [4] were 91% (active) and 96% (active), respectively. Further, the inhibition in assay [2] and in assay [3] was 5% each time. For the same molecule, the outcome in assay [5], in assay [6], in assay [7] and in assay [8] was inactive.
Consider `O=C(N[C@@H](Cc1ccccc1)C(=O)NCc1cccc(C(F)(F)F)c1)c1ccc(O)c(-c2ccc(Cl)c(Cl)c2)c1`, for which the growth inhibition in assay [1] was 97% (active); in assay [4], 96% (active). The inhibition in assay [2] is -13%; in assay [3], -1%. Moreover, the result in assay [5], in assay [6], in assay [7] and in assay [8] was inactive.
On to `COc1cccc(-c2cnc(N)c(-c3nc4cc(Cl)c(F)cc4[nH]3)c2)c1`, for which the growth inhibition in assay [1] was 26%; in assay [4], 100% (active). The values for the inhibition in assay [2] and in assay [3] were 37% and 6%, respectively. Also, the outcome in assay [5], in assay [6], in assay [7] and in assay [8] was inactive.
Take `CCN1CCN(c2cc(C)c3cc(NC(=O)c4cccc(C(F)(F)F)c4)ccc3n2)CC1`: the growth inhibition in assay [1] was 85% (active); in assay [4] it was 101% (active). Also, the values for the inhibition in assay [2] and in assay [3] were 24% and 0%, respectively. Also, the outcome in assay [5], in assay [6], in assay [7] and in assay [8] was inactive.
On to `CCc1c[nH]c2c(N3CCCC3=O)cc(C(=O)N[C@@H](Cc3ccccc3)[C@H](O)CNC(C)(C)CCCC(C)C)cc12`, for which the growth inhibition in assay [1] was 97% (active); in assay [4] it was 96% (active). Moreover, the inhibition in assay [2] was 22%; in assay [3], 1%. Moreover, the result in assay [5], in assay [6], in assay [7] and in assay [8] was inactive.
As to `CNC(=O)c1cc(S(=O)(=O)Nc2ccc(OC)cc2)cs1`, the growth inhibition is 48% in assay [1] and 95% (active) in assay [4]. In addition, the inhibition was 11% in assay [2] and -6% in assay [3]. The result in assay [5], in assay [6], in assay [7] and in assay [8] was inactive.
As to `Cc1ccc(N2CCN(C(=O)c3cccc(-c4cncc5nc(-c6ccco6)n(C)c45)c3)CC2)nc1`, the results for the growth inhibition in assay [1] and in assay [4] were 91% (active) and 94% (active), respectively. The inhibition in assay [2] is -13%; in assay [3], -1%. Further, the result in assay [5], in assay [6], in assay [7] and in assay [8] was inactive.
